Data as given in paper PMC5540273 (PLoS ONE, 2017).

tested on: CSF1R; conditions: concentration: 1 μM, replicates: in singlicate; n = 1
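Further: KINOMEscan kinase panel screen.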

Row | Structure (SMILES) | %Inh [%]
1 | N#Cc1ccc(-c2cc(-c3c[nH]nc3-c3ccccn3)ccn2)cc1 [GW693028] | 20
2 | Fc1ccc(-c2ncn(CCCN3CCOCC3)c2-c2cccnc2)cc1 [SB-211743] | 0
3 | COc1cc2ncn(-c3cc(OCc4sccc4Cl)c(C(N)=O)s3)c2cc1OC [GSK448459] | 18
4 | O=C(NCCNc1ccnc(Nc2ccc(F)cc2)n1)c1cc2ccccc2s1 [GSK1379874] | 0
5 | CCc1ccnc(/C=C/c2n[nH]c3cc(Sc4ccccc4C(=O)NC)ccc23)c1 | 99.9
6 | Cc1nnc(-c2ccc3ncc(-c4ccc(S(C)=O)cc4)n3c2)o1 (stereo not drawn) | 17
7 | CCn1cnc2c(N)ncnc21 [GW345098] | 0
8 | Nc1nccc(-c2c(-c3ccc(F)cc3)ncn2C2CCN(CC(F)(F)F)CC2)n1 [SB-236560] | 0
9 | O=C(NCCNc1ccnc(Nc2ccc(F)cc2)n1)Nc1ccccc1F [GSK1379880] | 9
10 | O=c1cc(N2CCOCC2)nc2n(Cc3cccc(C(F)(F)F)c3)ccn12 [GSK2297543] | 0
11 | COc1ccc(Nc2nccc(N3CCC(NC(=O)Nc4cc(C)ccc4C)C3)n2)cc1 (stereo not drawn) [GSK1379741] | 4
12 | O=C1NC(=O)C(N2CCc3ccccc32)=C1c1cccc(Cl)c1 [SB-408010] | 0
13 | Cc1c(Cn2c(C)nn3c(=O)cc(N4CCOC(C)C4)nc23)cccc1C(F)(F)F (stereo not drawn) [GSK2344444] | 0
14 | Fc1ccc(-c2ncn(CCCN3CCOCC3)c2-c2ccccn2)cc1 [SB-211742] | 0
15 | Cc1c2ccc(N(C)c3ccnc(Nc4cccc(S(N)(=O)=O)c4)n3)cc2nn1Cc1ccccc1.Cl.Cl [GW787226] | 100
16 | CC(C)(C)n1cnc2c(N)ncnc21 [SKF-97359] | 0
17 | COCCNC(=O)c1ccc(-c2cc(C(=O)NC3CC3)cc(F)c2C)cc1 [GW868318] | 19
18 | Cc1cccc(-c2nc(Nc3ccc4ncsc4c3)c3ccccc3n2)n1 [GW867588] | 0
19 | CN(C(=O)c1ccc(-c2cc(-c3c[nH]nc3-c3ccccn3)ccn2)cc1)C1CCOCC1 [GW810083] | 20
20 | Cc1ccc(NC(=O)c2ccnc(N3CCN(C)CC3)c2)cc1-c1ccc(C(=O)NCC2CC2)cc1 [GW775604] | 22

tested on: CSK; conditions: concentration: 1 μM, replicates: in singlicate; n = 1

Row | Structure (SMILES) | %Inh [%]
21 | O=c1cc(N2CCOCC2)nc2n(Cc3cccc(Cl)c3Cl)c(C3CC3)nn12 [GSK2358994] | 8
22 | CCc1nc(-c2cccc(C)c2)c(-c2ccnc(NCc3ccccc3)c2)s1 | 0
23 | COc1cc2c(cc1OCCN1CCN(C)CC1)ncc1c3ccc(C#N)cc3[nH]c21 | 0
24 | NCC(NC(=O)c1cc(-c2cn[nH]c2)c(-c2ccnc3[nH]ccc23)s1)c1ccccc1.O=C(O)C(F)(F)F.O=C(O)C(F)(F)F (stereo not drawn) [GSK1325775] | 10
25 | O=c1cc(N2CCOCC2)nc2n(Cc3cccc4ccccc34)ccn12 [GSK2333389] | 0
26 | O=C(Nc1n[nH]c2cc(-c3cccc(F)c3)ccc12)C1CC1 [SB-735464] | 2
27 | C[C@@H](Oc1cc(-n2cnc3ccc(NC(=O)NC(C)(C)C)cc32)sc1C(N)=O)c1ccccc1Cl [GSK346294] | 1
28 | Cn1ccc2ncnc(Oc3ccc(NC(=O)Nc4ccncc4)c(Cl)c3)c21 | 0
29 | Nc1nc(-c2ccc3c(N)n[nH]c3c2)cc(N2CCCC2)n1 [GSK2227430] | 0
30 | O=C(NOCC1CC1)c1ccc(F)c(F)c1Nc1ccc(I)cc1Cl | 0
31 | Cn1cc(-c2ccc3c(c2)CCN3C(=O)Cc2ccccc2Cl)c2c(N)ncnc21 [GSK2608885] | 97.6
32 | NCCNS(=O)(=O)c1ccc(-c2ccnc3[nH]ccc23)cc1 [GSK977617] | 0
33 | COc1ccc(S(=O)(=O)NC2CCN(c3cc(C)nc(Nc4cccc(C#N)c4)n3)CC2)cc1.O=C(O)C(F)(F)F [GSK1653539] | 0
34 | Cc1ccc(C(=O)NCC(N)=O)cc1-n1c(C)cc(OCc2ccc(F)cc2F)c(Br)c1=O | 0
35 | N#Cc1ccc(-c2cc(-c3c[nH]nc3-c3ccccn3)ccn2)cc1 [GW693028] | 0
36 | Fc1ccc(-c2ncn(CCCN3CCOCC3)c2-c2cccnc2)cc1 [SB-211743] | 0
37 | COc1cc2ncn(-c3cc(OCc4sccc4Cl)c(C(N)=O)s3)c2cc1OC [GSK448459] | 10

Row | Structure (SMILES) | %Inh [%]
38 | O=C(NCCNc1ccnc(Nc2ccc(F)cc2)n1)c1cc2ccccc2s1 [GSK1379874] | 0
39 | CCc1ccnc(/C=C/c2n[nH]c3cc(Sc4ccccc4C(=O)NC)ccc23)c1 | 12
40 | Cc1nnc(-c2ccc3ncc(-c4ccc(S(C)=O)cc4)n3c2)o1 (stereo not drawn) | 0
41 | CCn1cnc2c(N)ncnc21 [GW345098] | 0
42 | Nc1nccc(-c2c(-c3ccc(F)cc3)ncn2C2CCN(CC(F)(F)F)CC2)n1 [SB-236560] | 0
43 | O=C(NCCNc1ccnc(Nc2ccc(F)cc2)n1)Nc1ccccc1F [GSK1379880] | 0
44 | O=c1cc(N2CCOCC2)nc2n(Cc3cccc(C(F)(F)F)c3)ccn12 [GSK2297543] | 0
45 | COc1ccc(Nc2nccc(N3CCC(NC(=O)Nc4cc(C)ccc4C)C3)n2)cc1 (stereo not drawn) [GSK1379741] | 0
46 | O=C1NC(=O)C(N2CCc3ccccc32)=C1c1cccc(Cl)c1 [SB-408010] | 11
47 | Cc1c(Cn2c(C)nn3c(=O)cc(N4CCOC(C)C4)nc23)cccc1C(F)(F)F (stereo not drawn) [GSK2344444] | 0
48 | Fc1ccc(-c2ncn(CCCN3CCOCC3)c2-c2ccccn2)cc1 [SB-211742] | 0
49 | Cc1c2ccc(N(C)c3ccnc(Nc4cccc(S(N)(=O)=O)c4)n3)cc2nn1Cc1ccccc1.Cl.Cl [GW787226] | 9
50 | CC(C)(C)n1cnc2c(N)ncnc21 [SKF-97359] | 0
51 | COCCNC(=O)c1ccc(-c2cc(C(=O)NC3CC3)cc(F)c2C)cc1 [GW868318] | 13
52 | Cc1cccc(-c2nc(Nc3ccc4ncsc4c3)c3ccccc3n2)n1 [GW867588] | 3
53 | CN(C(=O)c1ccc(-c2cc(-c3c[nH]nc3-c3ccccn3)ccn2)cc1)C1CCOCC1 [GW810083] | 0
54 | Cc1ccc(NC(=O)c2ccnc(N3CCN(C)CC3)c2)cc1-c1ccc(C(=O)NCC2CC2)cc1 [GW775604] | 0
